Measurements from the supplement of paper PMC10338343.
± gives the standard deviation.

System: MILI (PIWIL2) piRISC loaded with L1MC piRNA (26 nt)
Test: pre-steady-state target cleavage rate (min^-1); guide: L1MC piRNA 5'p-UAACUAAAUACUAUGCAAGCUGUAGG; MIWI and MILI are mouse PIWI proteins and EfPiwi is from a freshwater sponge; tags in brackets are library labels; higher = faster piRNA-guided slicing of the target
Conditions: auxiliary factor: 500 nM mouse GTSF1
In short: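 Active affinity-purified piRISC carrying one synthetic guide (1 nM) was mixed with a transcribed, DNA-blocked target RNA library […] in HEPES–potassium acetate buffer at 33 °C for 0–8 or 0–960 min, with or without 500 nM GTSF1 partner protein. Uncleaved targets were then sequenced and normalised to depth and to weakly complementary targets. Three trials were pooled, and k3 was capped at 0.0001 min^-1. A burst-and-steady-state fit was applied to obtain the pre-steady-state cleavage rate.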
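Note: 1 nM active piRISC with 0.1 nM target library at 33 °C single turnover.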

| Sequence | pre-steady-state target cleavage rate |
| --- | --- |
| UCCUCCUACAGGAAGCAUAGUAUUUUCAAA | 0.0352 ± 0.012 |
| UCCUGGAUGAGCUUGGUAAGUAUUUAGUAA | 0.00762 ± 0.0042 |
| UCCUGGAUCAGCUUGCAUAGAAUAUAGUUA | 0.042 ± 0.012 |
| UCCUGGAACAGCUUGCAUUCUAUUUAGUUA | 0.0609 ± 0.014 |
| UCCUGGAACAGCAUGCAUAGUAUUUACUUA | 0.221 ± 0.034 |
| UCCUGGAUCAGCUUGCAUAGUUUUUACAAA | 0.012 ± 0.0052 |
| UCCUGGUACAGCUUGCUUAGAAUUUAGUUA | 0.181 ± 0.059 |
| UCCUGGAUGUCGAUGCAUAGUAUUUAGUCUA | 0.0115 ± 0.0055 |
| UCCUGGAUCAGCUUGCAUAGUAUUAACAAA | 0.0885 ± 0.022 |
| UCCUGGAACAGCUACGAUAGUAUUUAGUAA | 0.142 ± 0.02 |
| UCCUGGAUGUGCUUGCAUUGUAUUUUGUUA | 0.0555 ± 0.015 |
| UCCUGGAUGAGCAUGCAUAGUAUUUUGUUA | 0.115 ± 0.025 |
| UCCUGCUACAGCUUGCAUAGAAUUUACUUA | 0.107 ± 0.031 |
| UCCUGGAUCAGCAAGCAUAGUAUUUACAAA | 0.108 ± 0.023 |
| UCCUGGUACAGCUUGCAUAGUAAUUAGUAA | 0.212 ± 0.037 |
| UCCUGGAACAGCUUGCAUAGUAAUUUCAAA | 0.0786 ± 0.026 |

| Sequence | pre-steady-state target cleavage rate |
| --- | --- |
| UCCUGGAUCAGCUUGCUAAGUAUUUAGUAA | 0.0344 ± 0.01 |
| UCCUGGUAGAGCUUGCAUAGUAUUUACUUA | 0.0436 ± 0.012 |
| UCCUGGAUGACGAUGCAUAGUAUUUACAAA | 0.0245 ± 0.011 |
| UCCUGGAUCAGCUUGGUUAGUAUUUAGAAA | 0.0485 ± 0.016 |
| UCCUGGAUCAGCUUGCUAAGUAUUUACAAA | 0.0261 ± 0.0085 |
| UCCUGGAUGAGCUUGCUAUAGUAUUUAGUUA | 0.00431 ± 0.0032 |
| UCCUGGAUGUGCUUGCUUAGUAUUAAGUUA | 0.0615 ± 0.017 |
| UCCUGGAUGUCCUUGCAAAGUAUUUACUUA | 0.0234 ± 0.0076 |
| UCCUGGAACAGCUUGCUAUGUAUUUAGAAA | 0.00873 ± 0.0046 |
| UCCUGGAUCAGGUUGCAUAGUAUUUACUUA | 0.117 ± 0.029 |
| UCCUGGAUGUCCUACGAUAGUAUUUAGUUA | 0.007 ± 0.004 |
| UCCUGGAUCAGCUUGCAUACUAUUUUCAAA | 0.00818 ± 0.004 |
| UCCUGGAACAGCAAGCAUAGUAUUUAGAAA | 0.162 ± 0.025 |
| UCCUGGAUCAGCUUGCAUUCUAUUUAGUUA | 0.0266 ± 0.0066 |
| UCCUGGAACAGCUUGCAUAGUUAAUAGUUA | 0.0282 ± 0.01 |
| UCCUGGAUGAGCUUGCAUAGUAUUAAGUAA | 0.0732 ± 0.021 |

Same assay, conditions: auxiliary factor: none (no GTSF1)

| Sequence | pre-steady-state target cleavage rate |
| --- | --- |
| UCCUGGAUGUCGAACCAUAGUAAAAAGUUA | < 0.0001 |
| UCCUGGAUGUCGAACCAAAGUAAUUAGUUA | < 0.0001 |
| UCCUGGAUGUCGAACGUAAGUAUUUAUUUA | < 0.0001 |
| UCCUGGAUGUCGAACGUAUCUAUAUUGUUA | < 0.0001 |
| UCCUGGAUGUCGAAGCAUAGAAUUUAGUAA | < 0.0001 |
| UCCUGGAUGUCGAACGUAUGAAUUUUGUUA | < 0.0001 |
| UCCUGGAUGUCGAUGCAUAGUUAAUAGUUA | 0.00272 ± 0.0027 |
| UCCUGGAUGUCGAUGCAUACUAUUUUGUUA | < 0.0001 |
